Source: PubChem BioAssay (NCATS)
Results filed as inconclusive are left out. Unmarked numbers belong to inactive results. Active and inactive are the calls of the source. Calls follow the shape of the dose curve; as a rule, active = well fitted activation curve with a large enough effect; inconclusive = small, poorly fitted or top-dose-only effect, or another doubt; inactive = no such curve, though single readings can be large or run the other way.

Each compound was assayed against Rap guanine nucleotide exchange factor 3 (Homo sapiens) (UniProt O95398) (assay: Counterscreen qHTS for agonist of cAMP-regulated guanine nucleotide exchange factor 3 (EPAC1) (AID 1645889; also: nearly all actives have a fitted effect of over 40% in size; as to activation: % of control where 0% means no effect)). Conditions: EPAC1 Rap1B-BODIPY-GDP exchange, fluorescence; series mostly up to 154 µM; activation: at the top concentration.
Method in brief: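 Rap1B–BODIPY-GDP (250 nM) with 50 uM GDP; compounds pin-transferred to 9.74 nM–152 uM final (activator) or from 7.32 nM upwards (inhibitor). Fluorescence Ex/Em 480/540 nm read at 5 and 30 min, then after adding cAMP or buffer, at room temperature.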
Potency is read from the fitted curve at half-maximal effect.

Going from `COc1ccc(NC(=O)c2ccc(NC3=NC4CS(=O)(=O)CC4S3)cc2)cc1` (stereo not given) to `Cc1ccc(Cl)cc1NC(=O)c1ccccc1OCC(=O)Nc1ccc(Cl)cc1`, the activation rises from 0.693% [at 30.8 µM] to 12.9% [at 30.8 µM].

Going from `COc1cc2c(cc1OC)-c1cc(NC3CCCCC3)nc(=O)n1CC2` to `COc1ccccc1Sc1nc(-c2ccccc2)ncc1OC`, the activation rises from 2.97% [at 30.8 µM] to 18.8% [at 30.8 µM].

Going from `O=C(NCC1CCCO1)c1ccc(C(=O)NCC2CCCO2)cc1` (stereo not given) to `COC(=O)C1(Cc2ccccc2)NC(c2ccc(F)cc2)C2C(=O)N(C)C(=O)C21` (stereo not given), the activation rises from -3.36% [at 30.8 µM] to 3.32% [at 30.8 µM].

Going from `CCOC(=O)c1sc(N=NC2=C(O)CCCC2=O)c(C(=O)OCC)c1C` to `COC(=O)C1=CN(c2ccc(F)cc2)C(N)=C(C#N)C1c1cccc(OC)c1OC` (stereo not given), the activation rises from 6.27% [at 30.8 µM] to 17% [at 30.8 µM].

Compared with `Cc1ccccc1OCc1nc2ccccc2n1Cc1ccccc1Cl`, `CCOC(=O)C1CCN(C(=O)c2cccc(S(=O)(=O)N(CC)c3ccccc3)c2)CC1` is higher in “activation” value: -11% for the first, 11.2% for the second.

Compared with `CCCC1CC(c2csc(N)n2)CCO1` (stereo not given), `CC(C)(C)c1nc(-c2ccccc2)nc2c1OCCC2` is lower in “activation” value: 18.7% for the first, -18.5% for the second.

Going from `CCOc1cccc(CC(=O)NCc2ccc3c(c2)CCN3C(C)=O)c1OCC` to `O=C(COc1ccc(F)cc1)Nc1nccs1`, the “activation” value falls from 19% to -4.76%.

In the case of `CN(C)c1ccc(/C=C/C(=O)c2ccc3c(c2)OCO3)cc1`, the Potency is reported as 79.4 µM (active).
